Screening results: PubChem, National Center for Advancing Translational Sciences (NCATS)
Rows were chosen to be rich in hits. Some 19% of all compounds tested hit in one or more screens of this group.
IL-1B inflam inh: inflammasome signaling inhibition, IL-1 beta readout; THP-1 LPS/ATP IL-1B secretion, AlphaLISA, 16 h; active compounds read low; 360,000 tested, 4.7% active; activity change, % at 57.5 µM; in the data active means activity change below about -50%; inconclusive means mostly about -30% to -49%
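THP-1 cells pretreated 1 hr with compounds (up to 57.5 uM final), then stimulated with LPS (250 ng/mL final) plus ATP (1.25 mM final); secreted IL-1B measured by AlphaLISA after 16 hr, decreased signal indicating inhibition.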
TDP1 block: TDP1 (human) enzyme inhibition; recombinant TDP1, AlphaScreen DNA substrate cleavage; 350,000 tested, 0.28% active; Potency, µM (series often up to 130 µM), usual class: inhibitors; AID 485290; Q9NUW8; further: nearly all actives have a fitted effect of over 40% in size
Target sequence (Q9NUW8 whole entry, looked up): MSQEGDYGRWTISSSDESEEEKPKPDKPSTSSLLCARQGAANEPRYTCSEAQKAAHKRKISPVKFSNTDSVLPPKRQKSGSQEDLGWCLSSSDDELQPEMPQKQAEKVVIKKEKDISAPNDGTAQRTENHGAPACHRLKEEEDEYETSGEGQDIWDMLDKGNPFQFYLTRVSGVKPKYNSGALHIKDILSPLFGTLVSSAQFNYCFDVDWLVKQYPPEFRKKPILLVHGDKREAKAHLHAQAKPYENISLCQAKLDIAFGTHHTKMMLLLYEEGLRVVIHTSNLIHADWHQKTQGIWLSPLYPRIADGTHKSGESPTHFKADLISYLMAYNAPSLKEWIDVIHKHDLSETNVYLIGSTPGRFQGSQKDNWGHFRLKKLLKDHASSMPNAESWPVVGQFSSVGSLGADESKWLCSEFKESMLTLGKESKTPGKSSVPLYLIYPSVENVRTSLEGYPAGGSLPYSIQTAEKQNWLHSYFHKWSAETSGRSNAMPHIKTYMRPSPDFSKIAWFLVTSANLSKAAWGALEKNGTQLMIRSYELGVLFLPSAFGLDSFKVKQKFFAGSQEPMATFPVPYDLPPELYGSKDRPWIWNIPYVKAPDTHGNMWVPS
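Steps: enzyme plus compound, 15 min RT; add biotin/phosphotyrosine-FITC oligonucleotide (15 nM final), react 5 min; add donor/acceptor beads (10 ug/ml final), 10 min; read AlphaScreen. Tdp1 at 1 nM final.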
HepG2 tox: counter-screen for TGF-b inhibitors: cytotoxicity in HepG2 cells; Potency, µM (highest dose often 46.1 µM), actives largely listed as cytotoxic; HepG2 CAGA-GFP viability, ATP luminescence, 18 h; AID 588856; 410,000 tested, 0.76% active
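CellTiter-Glo luminescence gave cytotoxicity after 18 hours at 37 degrees C. The cells were HepG2 CAGA-GFP in 1% FBS DMEM, stimulated with 500 pg/mL TGF-beta after compound addition. %Activity was normalised to no-cell wells (complete cell-killing) and DMSO (no toxicity), and curves were fitted and classified.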
TGFb inhibitor: blocks TGF-b signaling; Potency, µM (highest dose often 46.1 µM), most hits filed as inhibitors; 410,000 tested, 1.2% active; HepG2 CAGA-GFP TGF-b/SMAD3 reporter, GFP fluorescence, 18 h; TGF-beta stimulated, 500 pg/mL final; AID 588855; further: nearly all actives have a fitted effect of over 65% in size
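Cell-based qHTS in HEPG2 carrying a CAGA-GFP Smad reporter; compounds added before 500 pg/mL final TGF-beta, 18 h incubation at 37 degrees C, GFP fluorescence quantified per cell by imaging cytometry.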
TDP1 cell noCPT: qHTS for Inhibitors of human tyrosyl-DNA phosphodiesterase 1 (TDP1): qHTS in cells in absence of CPT; DT40 Tdp1-/- hTDP1 cells, no CPT, ATP luminescence, 48 h; Potency, µM (series often up to 46.2 µM), actives largely listed as inhibitors; 420,000 tested, 15% active; AID 686978, 2013; further: nearly all actives have a fitted effect of over 55% in size
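Chicken DT40 Tdp1-/- cells complemented with human TDP1, screened without camptothecin (DMSO vehicle only), 400 cells/well. Compounds pin-transferred, cells incubated at 37 °C for at least 48 hr. Growth read as ATP-dependent luminescence (CellTiter-Glo, 30 min at RT).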
TDP1 cell CPT: growth inhibition of DT40 Tdp1-/-;hTDP1 cells with camptothecin (screen for TDP1 inhibitors); 420,000 tested, 12% active; chicken DT40 Tdp1-/-;hTDP1 cells + 20 nM CPT, ATP luminescence, 48 h; AID 686979; Potency, µM (titrated, usually from 46.2 µM), hits mostly inhibitors; further: nearly all actives have a fitted effect of over 55% in size
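Chicken DT40 Tdp1-/- cells stably complemented with human TDP1 were seeded at 400 cells/well in medium containing 20 nM camptothecin, exposed to pin-transferred compounds, and grown at 37 °C for at least 48 hr. Viability was read as ATP luminescence.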
A number is an active result; i = inactive; ? = inconclusive; nt = no result given; ! = not confirmed by another sample; [ ] = remark or other dose. Unless noted, the call rests on the fitted dose curve; in most records, active means well fitted curve in the direction sought with a large enough effect; inconclusive means small, poorly fitted or top-dose-only effect, or another doubt; inactive means no such curve, though single readings can be large; an effect the other way counts as inactive or inconclusive.

SMILES	IL-1B inflam inh	TDP1 block	HepG2 tox	TGFb inhibitor	TDP1 cell noCPT	TDP1 cell CPT
Cc1ccc(CCNC(=O)C2CCN(c3nnc(C)c4c(C)n(-c5ccccc5)nc34)CC2)cc1	nt	i	i	i	i	?
Cc1c(Cl)cn2c(=O)cc(CN3CCN(c4ccccc4)CC3)nc2c1Cl	i	i	i	i	?	i
O=C(O)c1cccc(NC(=O)c2ccccc2NC(=O)c2ccco2)c1	i	nt	i	i	i	i
CC(C)/C=N/Nc1nc(-c2ccc(Br)cc2)cs1	i	i	i	?	16.4µM	23.1µM
COc1ccc(C(=O)NNc2ccccc2)cc1	i	i	i	i	i	i
Cc1ccc(CNC(=O)CO/N=C/c2ccc(C(C)(C)C)cc2)cc1	i	i	i	i	?	?
CCCCc1c(C)nc2cc(-c3ccco3)[nH]n2c1=O	-96	i	i	i	?	i
CCc1ccc(NC(=O)C2CCN(S(=O)(=O)c3c(C)noc3/C=C\c3ccc(OC)cc3)CC2)cc1	nt	i	i	i	5.17µM	8.2µM
C/C=C(\CS(=O)(=O)c1ccccc1)S(=O)(=O)c1ccccc1	?	i	i	i	29.1µM	?
CN(CC(=O)Nc1ccc(F)cc1)C(=O)c1ccc(N2C(=O)CCC2=O)cc1	i	i	i	i	i	i
CCN(CC)CCCNC(=O)c1nn(-c2ccc(OC)cc2)c(=O)c2c1c1ccccc1n2C	nt	i	i	i	i	i
CCOC(=O)CNCCC(=O)c1ccc(Br)cc1	?	i	i	i	6.5µM	5.8µM
Cc1cccc(CN2C(=O)c3ccccc3S(=O)(=O)c3ccc(C(=O)N(C)Cc4ccccc4)cc32)c1	nt	i	i	i	?	16.4µM
CCOC(=O)c1cc(-c2ccc(N)cc2)sc1N	?	i	i	i	21µM	18µM
COc1ccc2sc3ccccc3c(=O)c2c1	i	nt	i	i	i	i
O=C(CSc1c2c(nc3ccccc13)CCCC2)NCc1ccco1	i	i	i	i	i	i
Cc1ccc(C)c(NC(=O)Cn2ncc3c(C)n(Cc4ccc(F)cc4)c(C)c3c2=O)c1	nt	i	i	i	?	?
Cc1cccc(-c2nc(Cn3c(SCc4cccc(C(F)(F)F)c4)nc4ccncc43)c(C)o2)c1	nt	i	i	?	?	14.6µM
Cc1cc2nccc(C)c2cc1C	nt	nt	i	i	i	i
COC(=O)c1cc(CNC(=O)c2ccncc2)cc(NC(=O)c2ccccc2Cl)c1	nt	nt	nt	nt	i	i[9.04 µM]
O=C(OCc1nc2scc(-c3ccccc3)c2c(=O)[nH]1)c1ccco1	i	i	i	?	i	i
O=C(c1nn2c(C(F)(F)F)cc(-c3cccs3)nc2c1Br)N1CCCc2ccccc21	i	i	i	i	8.2µM	9.2µM
Cc1c(Cl)cccc1NC(=O)C1CCN(c2ncnc3c2nc2n3CCCCC2)CC1	nt	i	i	i	i	?
COc1cccc(C(=O)/C(C#N)=N/Nc2cccc(-c3ccnc(C)n3)c2)c1	i	i	i	i	21µM	?
CCOc1ccccc1NC(=O)c1ccc(Cl)c(NC(=O)CC(c2ccccc2)c2ccccc2)c1	i	i	i	i	?	18µM
SMILES	IL-1B inflam inh	TDP1 block	HepG2 tox	TGFb inhibitor	TDP1 cell noCPT	TDP1 cell CPT
COc1ccc(OC)c(/C=C/c2sc3ccccc3[n+]2C)c1	nt	nt	i	i	?	?
C=CCNC(=O)c1cn(CC)c2cc(N3CCN(C(=O)c4ccco4)CC3)c(F)cc2c1=O	i	i	i	i	15µM	23µM
COc1cc(NC(=O)c2cnc(N)o2)cc(C(=O)Nc2cccc(C(F)(F)F)c2)c1	i	i	i	?	13µM!	20.6µM!
CC(NC(=O)C1CCN(C(=O)Nc2ccccc2)CC1)c1ccccc1Cl (configuration not stated)	i	i	i	i	?	i
c1coc(CNc2ncnc3sc4c(c23)CCCCC4)c1	i	i	i	i	?	?
CC(/C=N/NC(=O)c1cc(-c2ccc(Cl)cc2)nc2ccccc12)=C\c1ccco1	i	i	i	?	3.26µM	2.91µM
CN(C(=O)CSC1=NCCS1)c1ccccc1	i	i	i	i	i	i
CC1CCC(C(=O)O)NC1c1cccc(N2CCCC2=O)c1 (configuration not stated)	nt	i[21 µM]	nt	nt	nt	nt
COc1ccccc1NC(=O)C1=C(C)Nc2nc3ccccc3n2C1c1cccc(Br)c1 (configuration not stated)	nt	i	i	i	?	?
CCOc1ccc(CNC(=O)C2CCN(S(=O)(=O)c3cn(C)cn3)CC2)cc1	nt	i	i	i	i	i
CCCOc1ccc(C2c3c(-c4ccccc4O)n[nH]c3C(=O)N2Cc2ccncc2)cc1OCC (configuration not stated)	nt	i	i	i	i	23µM
COc1ccc(/C=C(\NC(=O)c2cccs2)C(=O)Nc2cccc3ccccc23)cc1OC	i	i	i	i	18µM	?
CCCc1ccc(-c2cc(C(=O)NC3=NCCS3)c3ccccc3n2)cc1	-53	i	i	i	?	?
Cc1csc2nc(COC(=O)CNC(=O)c3ccc(F)cc3)cc(=O)n12	nt	i	i	i	i	i
Cc1ccc(CNC(=O)Nc2cc(C(=O)NCc3cccc(F)c3)ccc2N2CCCC2)cc1	nt	i	i	?	?	?
O=C(Nc1ccc(S(=O)(=O)N2CCOCC2)cc1)c1ccc(Cl)s1	i	i	i	i	?	23µM
Cc1nc2cc(NC(=O)[C@@H]3C[C@@H](Sc4ccccn4)CN3C3CCCCCC3)ccc2s1	nt	nt	nt	nt	i	i[9.04 µM]
COc1cccc(-c2cc(C(=O)N3CCN(C(c4ccccc4)c4ccccc4)CC3)no2)c1	i	i	i	i	25.9µM	20.6µM
COc1cc(/C=C/c2ccc3cccc(O)c3n2)cc(Br)c1OC	?	nt	i	i	18µM	12µM
O=C(CN1C(=O)CSc2ccc(S(=O)(=O)N3CCCC3)cc21)NCc1ccccc1Cl	nt	i	i	i	i	?
